This note sets out measurements from PubChem BioAssay (NCI).

Compounds without any hit were thinned out: in the full panel of roughly 83,000, 20% have a hit.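 For each line, cells grew in 96-well plates with the test compound present at a single concentration for 48 hours.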 Unmarked numbers belong to inactive results. The source made the active and inactive calls. Rule for the calls: active = growth percent below 10; inactive = the rest.

Some test systems named below: HCT-15 colon; HT29 colon; SNB-75 CNS; SNB-19 CNS; U251 CNS; PC-3 prostate; SK-MEL-5 melanoma; UACC-62 melanoma; LOX IMVI melanoma; SK-MEL-28 melanoma.
Holding throughout (assay): NCI-60 one-dose screen, 48 h (100 = growth as untreated, 0 = no growth, -100 = all killed)
Holding throughout (settings): 10 µM unless noted

`CCOC(=O)c1cc(C(=O)c2cc(OC)cc(OC)c2)n2ncccc12`: the growth with HCT-15 colon is 21.5%; in the assay on HT29 colon, 7.23% (active); in the assay on SNB-75 CNS, 23.5%; in the assay on SNB-19 CNS it was 47.1%; in the assay on U251 CNS, 24.7%; in the assay on PC-3 prostate, 36.2%. The growth with SK-MEL-5 melanoma is 26%; in the assay with UACC-62 melanoma it was 26.2%; in the assay with LOX IMVI melanoma, 39.7%; with SK-MEL-28 melanoma, 71.2%.

On to `CS(=O)(=O)Nc1cc(-c2ccc3ncnc(Nc4cccc(Cl)c4)c3c2)cnc1Cl`, for which the growth was 4.71% (active) in the assay with HCT-15 colon; 2.65% (active) with HT29 colon; -10.4% (active) with SNB-75 CNS; 18% in the assay with SNB-19 CNS; -2.63% (active) in the assay on U251 CNS; -2.27% (active) in the assay on PC-3 prostate. In addition, the growth with SK-MEL-5 melanoma is -95.6% (active); in the assay on UACC-62 melanoma, -23.6% (active); in the assay on LOX IMVI melanoma, -35.5% (active); in the assay on SK-MEL-28 melanoma, 5.51% (active).

On to `CC(=O)Oc1ccccc1C(=O)N(Cc1ccc2c(Cl)cc(Cl)c(O)c2n1)c1ccccc1`, for which the growth was 23.8% with HCT-15 colon; 89.4% with HT29 colon; 51.2% in the assay on SNB-75 CNS; 42% in the assay with SNB-19 CNS; 27.6% in the assay with U251 CNS; 34% in the assay on PC-3 prostate. Besides, the growth is 41.5% in the assay with SK-MEL-5 melanoma, 29.3% with UACC-62 melanoma, 38.5% in the assay on LOX IMVI melanoma and 58.3% with SK-MEL-28 melanoma.

In the case of `CCN1CCN(c2cc(C(=O)Nc3cccc(Nc4ccc5c(OC)cccc5n4)c3)cc(C(F)(F)F)c2)CC1`, the growth in the assay on HCT-15 colon was -15.9% (active); with HT29 colon, -60% (active); with SNB-75 CNS it was 35.8%; with SNB-19 CNS, 36%; in the assay on U251 CNS, 13.9%; with PC-3 prostate, 7.66% (active). The growth is -1.86% (active) in the assay with SK-MEL-5 melanoma, 13% in the assay with UACC-62 melanoma, -94.1% (active) in the assay with LOX IMVI melanoma and -44.4% (active) with SK-MEL-28 melanoma.

Regarding `Clc1ccc2c(NCCCn3cnc4c(N5CCCC5)nc(Cl)nc43)ccnc2c1`, the growth is 95.5% in the assay on HCT-15 colon; 100% with HT29 colon; 86.3% with SNB-75 CNS; 103% in the assay with SNB-19 CNS; 99.8% in the assay on U251 CNS; 91.9% in the assay on PC-3 prostate. Moreover, the growth in the assay on SK-MEL-5 melanoma is 99.7%; with UACC-62 melanoma, 101%; with LOX IMVI melanoma it was 90.2%; in the assay with SK-MEL-28 melanoma, 107%.

As to `CN(C)C(=O)OCc1ccc2c(Cl)cc(Cl)c(O)c2n1`, the growth with HCT-15 colon is 22.8%; in the assay on HT29 colon, 94%; in the assay with SNB-75 CNS it was 48%; in the assay on SNB-19 CNS, 29.7%; in the assay with U251 CNS, 18.5%; in the assay on PC-3 prostate, 46.4%. Further, the growth in the assay with SK-MEL-5 melanoma was 27.4%; in the assay with UACC-62 melanoma it was -4.4% (active); in the assay with LOX IMVI melanoma, 15.9%; in the assay with SK-MEL-28 melanoma, 42.2%.

With `NC(=N\N=C/c1ccc(Cl)cc1Cl)/C(N)=N\N=C/c1ccc(Cl)cc1Cl`, the growth with HCT-15 colon is 82.9%; with HT29 colon, 52.5%; in the assay on SNB-75 CNS it was 8.06% (active); with SNB-19 CNS, 69.8%; with U251 CNS it was 36.2%; with PC-3 prostate it was 89.2%. For the same molecule, the growth was 108% in the assay with SK-MEL-5 melanoma, 94.9% with UACC-62 melanoma, 74% with LOX IMVI melanoma and 110% with SK-MEL-28 melanoma.

As to `COc1ccc(C(=O)/C=C/Nc2cc(-c3ccccc3)nn2-c2ccccc2)cc1`, the growth was 88.1% in the assay with HCT-15 colon; 99.4% in the assay on HT29 colon; 94% with SNB-75 CNS; 92% in the assay with SNB-19 CNS; 93.2% with U251 CNS; 86.8% in the assay with PC-3 prostate. Also, the growth in the assay on SK-MEL-5 melanoma was 93%; in the assay with UACC-62 melanoma it was 72.2%; in the assay on LOX IMVI melanoma, 92.9%; in the assay on SK-MEL-28 melanoma it was 99.5%.

`CCCCC#Cc1c(I)n(C2OC(CO[Si](C)(C)C(C)(C)C)C3OC(C)(C)OC32)c(=O)[nH]c1=O` (stereo not given): the growth is 68.2% with HCT-15 colon; 69.3% in the assay with HT29 colon; 85.5% in the assay with SNB-75 CNS; 97.6% in the assay on SNB-19 CNS; 82.6% with U251 CNS; 84.4% in the assay with PC-3 prostate. Moreover, the growth was 90.4% in the assay on SK-MEL-5 melanoma, 81% in the assay on UACC-62 melanoma, 19.3% in the assay with LOX IMVI melanoma and 68.9% with SK-MEL-28 melanoma.

Take `COc1ccc(C2CC(=O)Oc3c(OC)c4c(c(OC)c32)OCO4)cc1` (stereo not given): the growth in the assay on HCT-15 colon is 87.6%; with HT29 colon, 99.4%; in the assay on SNB-75 CNS it was 98.6%; in the assay with SNB-19 CNS it was 107%; in the assay on U251 CNS, 99.6%; with PC-3 prostate, 106%. The growth in the assay with SK-MEL-5 melanoma is 105%; with UACC-62 melanoma, 91.1%; in the assay on LOX IMVI melanoma it was 90.3%; with SK-MEL-28 melanoma, 95.6%.

On to `CC(C)(C)CC(C)(C)Nc1c(-c2c(O)c3ccccc3oc2=O)nc2sccn12`, for which the growth is 100% in the assay on HCT-15 colon; 97% with HT29 colon; 108% in the assay with SNB-75 CNS; 97% with SNB-19 CNS; 97.7% in the assay on U251 CNS; 92.6% in the assay with PC-3 prostate. For the same molecule, the growth with SK-MEL-5 melanoma is 96.9%; with UACC-62 melanoma, 90.7%; in the assay with LOX IMVI melanoma, 99.7%; in the assay with SK-MEL-28 melanoma, 102%.

`c1ccc2[nH]c(-c3ccc(-c4nccc5c4[nH]c4ccccc45)cc3)nc2c1`: the growth is 38.7% in the assay with HCT-15 colon; 4.38% (active) in the assay on HT29 colon; 64.9% with SNB-75 CNS; 55.1% in the assay with SNB-19 CNS; 24.2% with U251 CNS; 85.7% in the assay on PC-3 prostate. Moreover, the growth is 62.6% with SK-MEL-5 melanoma, -24% (active) with UACC-62 melanoma, 10.8% in the assay with LOX IMVI melanoma and 61.3% with SK-MEL-28 melanoma.

Consider `O=C1c2ccccc2C(=O)c2cc(Cn3c[n+](Cc4ccc5ccccc5c4)c4ccccc43)ccc21`, for which the growth in the assay with HCT-15 colon is 89.8%; in the assay with HT29 colon, 51.5%; in the assay with SNB-75 CNS, 42.3%; in the assay with SNB-19 CNS, 45%; in the assay on U251 CNS it was 57.1%; in the assay on PC-3 prostate, 27.7%. The growth is 34.1% with SK-MEL-5 melanoma, 4.86% (active) in the assay with UACC-62 melanoma, 52% with LOX IMVI melanoma and 45.4% in the assay with SK-MEL-28 melanoma.
